Pf growth 96h: P. falciparum growth inhibition at 96 hours; P. falciparum luciferase reporter growth, 96 h; 320,000 compounds, 6.9% hits; AID 504834; Potency, µM (doses to about 28.7 µM), actives largely listed as inhibitors
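Infected RBCs, 2% Hct / 0.05% parasitemia final; luciferase-reporter P. falciparum; cpd 96 h, 37 C, 5% CO2; luciferase detection reagent; luminescence.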
SARS PLpro yeast: blocks SARS-CoV papain-like protease in a yeast assay; 330,000 compounds, 0.19% hits; S. cerevisiae expressing SARS-CoV PLpro, growth rescue; Potency, µM (top dose mostly 32.9 µM), most hits filed as activators; AID 485353; calls by dose curve; note: nearly all actives have a fitted effect of over 55% in size
Pf growth 48h: P. falciparum growth inhibition at 48 hours (one generation); AID 504832; 310,000 compounds, 5.9% hits; P. falciparum luciferase growth in erythrocytes, 48 h; Potency, µM (doses to about 28.7 µM), most hits filed as inhibitors
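A one-generation exposure of luciferase-tagged malaria parasites in RPMI 1640/Albumax erythrocyte culture, 37 C and 5% CO2. Inhibition is inferred from decreased luminescence after adding detection reagent.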
Sm TGR inh: S. mansoni TGR enzyme inhibition | Q962Y6 | 360,000 compounds, 3% hits | purified TGR, DTNB reduction, TNB absorbance 405 nm | Potency, µM (top dose mostly 114 µM), most hits filed as inhibitors; note: nearly all actives have a fitted effect of over 60% in size
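TGR 20 nM + NADPH 100 uM (dispensed conc.), cpd preinc 15 min RT; start with NADPH (500 uM addition) then DTNB (15 mM addition). Kinetic TNB absorbance, 405 nm filter. Four-parameter Hill fit across titration.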
HCV inh: blocks hepatitis C virus; Huh7.5.1 HCVcc-Cre infection, luciferase reporter, 44 h; Potency, µM (top dose mostly 41.8 µM), most hits filed as inhibitors; 340,000 compounds, 3.4% hits
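Infectious HCVcc-Cre (~0.5 moi) was added to cells just after compound, with cells seeded 4 h earlier at 1,000 per well. Luciferase activity after 44 h culture reported infection; substrate was incubated 15 min at room temperature before reading.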
HCMV antiviral: inhibitors of human cytomegalovirus. HFF cells, HCMV-luciferase reporter, 72 h; stronger effect = lower value. activity change, negative = inhibition, % at 57.5 µM. 410,000 compounds, 4.5% hits. AID 1259415; in the data active = activity change below about -60%; inconclusive = no clear call, values can overlap the other calls; inactive = above about -39%
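HFF cells seeded 16 h at 37C, treated with compounds, infected with luciferase-reporter HCMV at MOI 1 PFU/cell; luciferase read at 72 h post infection, normalized to buffer-only and Salinomycin controls.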
Numbers stand for hits; 0 = inactive; ? = inconclusive; - = no result given. An excerpt weighted towards active compounds, which were near 15% of everything screened. Unless noted, calls come from the whole dose curve; as a rule, active = well fitted curve in the direction sought with a large enough effect; inconclusive = small, poorly fitted or top-dose-only effect, or another doubt; inactive = no such curve, though single readings can be large; an effect the other way counts as inactive or inconclusive.

SMILES | Pf growth 96h | SARS PLpro yeast | Pf growth 48h | Sm TGR inh | HCV inh | HCMV antiviral
O=C(Nc1ccc(Cl)cc1C(=O)c1ccccn1)c1ccccc1 | - | - | - | - | - | 0
Nc1ncc(-c2ccccc2)c(-c2ccc(OCc3ccccc3)cc2O)n1 | ? | 0 | 11.7µM | 0 | 1.78µM | ?
CCOc1ccc(-n2c(C)c(C(C)=O)c3cc(O)ccc32)cc1 | 0 | 0 | 0 | 0 | 0 | -62
CC(=O)c1c(C)[nH]c(C(=O)N(C)C(c2ccccc2)c2ccccc2)c1C | ? | 0 | ? | 0 | ? | 0
CS(=O)(=O)N(CC(=O)NCc1ccncc1)C1CCCCC1 | 0 | 0 | 0 | - | 0 | 0
O=C(C1CCC1)N1CCC(c2nc3c(nnn3Cc3c(F)cccc3Cl)c(=O)[nH]2)CC1 | 0 | 0 | 13µM | 0 | 0 | 0
Cc1ccc2c(c1)/C(=N/OS(=O)(=O)c1ccccc1)CCS2 | - | - | - | - | 0 | 0
Cc1ccc(NC(=O)c2ccc(F)cc2)cc1S(=O)(=O)N1CCCCCC1 | ? | 0 | 0 | 0 | ? | -78
COc1cc(C)c(Cl)cc1S(=O)(=O)n1ccnc1C | 0 | 0 | - | 0 | 0 | 0
CCOC(=O)c1c(C)c(C)n(Cc2ccc(OC)c(OC)c2)c1C | ? | 0 | 8.3µM | 0 | ? | ?
O=C(NN1C(=O)NC2(CCCCC2)C1=O)c1ccc(-c2ccc(Cl)cc2)o1 | 0 | 0 | 0 | 0 | 11µM | 0
CC(=NNC(=O)c1ccncc1)c1cccc(Cl)c1 | - | - | - | - | 0 | 0
COc1cccc(C2c3[nH]c4ccccc4c3CCN2C(=O)c2ccccc2F)c1OC (centres undefined) | ? | 0 | 9.3µM | 0 | 0 | 0
CC1CCN(CCOCCOc2ccccc2-c2ccccc2)CC1 | 0 | 0 | ? | 0 | ? | ?
COc1cccc(Cc2nc3ccccc3nc2SCC(=O)NCc2ccc(C)cc2)c1 | - | - | - | 0 | - | 0
Cc1ccc(-c2ccc(CCC(=O)O)n2-c2ccc(O)cc2)cc1 | 0 | 0 | 0 | 25µM | 0 | 0
CCOC(=O)c1c(NC(=O)c2cc(=O)c3c(C)cc(C)cc3o2)sc2c1CCC2 | - | - | - | 0 | - | 0
Cc1cc(NC(=O)CSc2ccc(-c3nc4cc(C)c(C)cc4[nH]3)cn2)no1 | 0 | 0 | 3.3µM | 0 | 0 | -
Cc1ccc(C(=O)N/C(=C\c2cccs2)C(=O)N2CCOCC2)cc1C | 0 | 0 | 0 | 0 | 0 | 0
COC(=O)CN1C(=O)CSc2ccc(S(=O)(=O)N3CCC(C)CC3)cc21 | - | - | - | - | - | 0
COc1ccc(Nc2ncnc3sc(-c4ccccc4)cc23)cc1OC | ? | 0 | 0 | 0 | ? | -62
CN(C)S(=O)(=O)c1cccc(NC(=S)NNC(=O)c2cc3ccccc3cc2O)c1 | ? | 4.47µM | ? | 0 | ? | 0
O=c1[nH]c(C2CCN(S(=O)(=O)c3ccccc3)CC2)nc2c1nnn2Cc1c(F)cccc1Cl | 5.2µM | 0 | ? | 0 | ? | 0
Cc1ccc2cc(C=C(C#N)C#N)c(Cl)nc2c1 | 0 | 0 | 0 | 2.82µM | ? | 0
Cc1cc(-c2nnc3n2N=C(c2ccc(-c4ccccc4)cc2)CS3)n[nH]1 | ? | 0 | 10µM | 0 | 0 | 0
SMILES | Pf growth 96h | SARS PLpro yeast | Pf growth 48h | Sm TGR inh | HCV inh | HCMV antiviral
O=C(CCNS(=O)(=O)c1ccc2ccccc2c1)NCCOc1ccccc1 | 0 | 0 | 0 | 0 | ? | 0
C#CCOc1ccccc1CNC1CCN(Cc2ccccc2)CC1 | 13.1µM | 0 | 9.28µM | 0 | ? | ?
Cc1ccc(-n2c(Cc3cccn3C)nnc2SCC(N)=O)cc1 | 0 | 0 | 0 | 0 | 0 | 0
CCCCC(c1nnnn1C1CCCC1)N1CCN(C(=O)c2ccco2)CC1 (centres undefined) | - | 0 | 2.08µM | 0 | 0 | 0
CN(C)c1ccc(NC(=O)CCN2C(=O)c3cccc([N+](=O)[O-])c3C2=O)cc1 | 12µM | 0 | 0 | 0 | 0 | 0
Cc1cccc(N2CCN(C(=O)c3cc4cc(F)ccc4[nH]3)CC2)c1C | 13.1µM | 0 | 1.65µM | 0 | 0 | -
COc1ccc(CN2C(=O)c3ccc(C(=O)O)cc3C2=O)cc1 | 9.3µM | 0 | - | 0 | 0 | 0
CC1Nc2ncnc(N3CCOCC3)c2N(Cc2ccc(Cl)cc2)C1=O (centres undefined) | ? | 0 | ? | ? | 0 | 0
Cc1cc(C)nc(N/N=C/C2=C(O)CC(c3ccccc3)CC2=O)n1 (centres undefined) | 0 | 0 | ? | 0 | - | 0
Cc1ccc(C(=O)N2CCN(c3ccc(NC(=O)COc4ccccc4C)cc3)CC2)cc1 | ? | 0 | 8.28µM | 0 | 11.2µM | ?
O=C(COc1ccc(Cl)cc1Br)Nc1cccc(S(=O)(=O)N2CCCC2)c1 | 0 | 0 | ? | 0 | ? | 0
COc1ccc2c(c1)CN(C)S(=O)(=O)c1ccccc1-2 | - | 0 | - | - | 0 | 0
COc1ccc(C(=O)NCCc2nc3ccccc3[nH]2)cc1 | - | - | - | 0 | - | ?
C=CCn1c[n+](CC(=O)c2ccc(Br)s2)c2ccccc21 | 0 | 0 | ? | 0 | 0 | 0
O=c1[nH]c(C2CCN(S(=O)(=O)c3ccccc3)CC2)nc2c1nnn2Cc1cccc(Cl)c1 | 0 | 0 | ? | 0 | 0 | 0
Cc1ccc(/C=N/NC(=O)CSc2nc3ccccc3c(=O)n2-c2ccccc2C)s1 | 11.7µM | 0 | 0 | 0 | ? | -68.9
CC1Nc2ncnc(N3CCc4ccccc4C3)c2N(Cc2ccc(Br)cc2)C1=O (centres undefined) | 6.6µM | 0 | 2.1µM | 0 | ? | 0
CC1CN(C)C(C)c2c1oc1ccc(N)cc21 (centres undefined) | 0 | 0 | 0 | 0 | 0 | 0
Fc1ccccc1OCCSc1ncnc2nc[nH]c12 | 4.7µM | 0 | 0 | - | 0 | 0
CCN(C)C1CN(Cc2cn(CCCC(=O)OC)nn2)S(=O)(=O)C1 (centres undefined) | - | - | - | - | - | 0
COC(=O)c1ccc(C)cc1C1CN=NC12Cc1cc(C)ccc1C2=O (centres undefined) | - | - | - | - | ? | 0
COc1ccccc1Nc1cc(C)nc(Nc2ccccc2OC)n1 | 10.4µM | 0 | ? | 0 | 2.51µM | 0
COc1ccc(NC(=O)CN2C(=O)CCn3nc(-c4cccn4C)cc32)cc1 | - | - | - | 0 | - | 0
CCN[C@@H]1C[C@H](C)S(=O)(=O)c2sc(S(N)(=O)=O)cc21 | ? | - | 0 | - | - | -
Cc1csc(NC(=O)C2CCCN(S(=O)(=O)c3cnc[nH]3)C2)n1 (centres undefined) | 12µM | 0 | - | 0 | 0 | 0
O=C(CC(c1ccc(F)cc1)c1ccco1)N1CCCC1 (centres undefined) | ? | 0 | ? | 14µM | 0 | 0
O=C1CCCCC(=O)[C@H](O)C[C@H](COCc2ccccc2)O1 | - | - | - | - | - | 0
O=C(CCl)N(c1ccccc1)c1c[nH]c2ccccc12 | 1.2µM | 0 | 1.7µM | 3.2µM | 1.3µM | -103
Cc1cccc(N2C(=O)NC(=O)/C(=C\c3cccn3-c3ccc(Cl)cc3)C2=O)c1 | 0 | 0 | 0 | 0 | ? | -102
